The text below walks through data of PubChem BioAssay (NCI).

Test systems include SR leukemia; RPMI-8226 leukemia; OVCAR-8 ovarian; OVCAR-5 ovarian; OVCAR-4 ovarian; SK-OV-3 ovarian; IGROV1 ovarian; OVCAR-3 ovarian; HS 578T breast; NCI/ADR-RES ovarian; T-47D breast; BT-549 breast; MDA-MB-435 melanoma; SW-620 colon; MCF7 breast; HCT-116 colon; HCC-2998 colon; KM12 colon.
What all share (assay): NCI-60 one-dose screen, 48 h (100 = growth as untreated, 0 = no growth, -100 = all killed)
Holding throughout (details): 10 µM unless noted

Molecules are shown by their SMILES. The panel holds about 83,000 compounds, 20% with a hit somewhere; the sample as a whole holds those more often.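 Note: values are percent growth. 100 is the growth of untreated cells, values between 100 and 0 indicate rising inhibition; between -100 and 0 indicates cell death.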 Values without a mark were called inactive. The source made the active and inactive calls. Rule for the calls: active = growth percent below 10; inactive = the rest.

As for `N#C/C(=C\c1ccc(Br)cc1)n1nnc2ccc(F)cc21`, the growth in the experiment with SR leukemia was -11.9% (active); in the experiment on RPMI-8226 leukemia it was -35.4% (active); in the experiment on OVCAR-8 ovarian, 7.38% (active); in the experiment with OVCAR-5 ovarian, 3.03% (active); in the experiment on OVCAR-4 ovarian, 24.9%; in the experiment on SK-OV-3 ovarian, 51.6%. Further, the growth in the experiment on IGROV1 ovarian is -31.2% (active); in the experiment on OVCAR-3 ovarian it was -45.3% (active); with HS 578T breast, 3.56% (active); with NCI/ADR-RES ovarian, 1.62% (active); in the experiment on T-47D breast it was 8.46% (active); in the experiment with BT-549 breast, 1.54% (active). For the same compound, the growth was -34.1% (active) with MDA-MB-435 melanoma; -48.4% (active) with SW-620 colon; 5.23% (active) in the experiment with MCF7 breast; -75.3% (active) with HCT-116 colon; -63.6% (active) with HCC-2998 colon; -24.7% (active) with KM12 colon.
Take `Oc1c(Cl)cc(Cl)cc1/C=N/Nc1nnc(N/N=C/c2cc(Cl)cc(Cl)c2O)c2ccccc12`: the growth was 3.92% (active) with SR leukemia; 0.393% (active) in the experiment on RPMI-8226 leukemia; 17.4% with OVCAR-8 ovarian; 40.4% with OVCAR-5 ovarian; 8.13% (active) in the experiment with OVCAR-4 ovarian; 29.3% with SK-OV-3 ovarian. In addition, the growth with IGROV1 ovarian was 13.1%; in the experiment on OVCAR-3 ovarian, 14.1%; in the experiment on HS 578T breast, 31.6%; in the experiment with NCI/ADR-RES ovarian, 1.78% (active); with T-47D breast it was 14.8%; in the experiment on BT-549 breast it was 15.7%. The growth in the experiment with MDA-MB-435 melanoma was 14.2%; in the experiment on SW-620 colon it was 17.2%; in the experiment with MCF7 breast, 7.3% (active); with HCT-116 colon, 10%; in the experiment on HCC-2998 colon, 33.1%; with KM12 colon it was 6.29% (active).
`COc1ccc(-c2csc(N(C(=O)N3CCN(c4cc5c(cc4F)c(=O)c(C(=O)O)cn5C4CC4)CC3)c3ccccc3)n2)cc1`: the growth in the experiment on SR leukemia was 10.4%; in the experiment on RPMI-8226 leukemia, 16%; with OVCAR-8 ovarian, 15.5%; in the experiment on OVCAR-5 ovarian it was 12.8%; in the experiment on OVCAR-4 ovarian it was 33.3%; with SK-OV-3 ovarian, 21.8%. In addition, the growth in the experiment on IGROV1 ovarian was 17.1%; in the experiment with OVCAR-3 ovarian, 8.09% (active); with HS 578T breast, 40.3%; with NCI/ADR-RES ovarian, 11.8%; with T-47D breast, 17.1%; with BT-549 breast, -4.67% (active). Besides, the growth with MDA-MB-435 melanoma is 16.9%; in the experiment with SW-620 colon, 17.4%; in the experiment on MCF7 breast, 8.74% (active); in the experiment with HCT-116 colon, 6.33% (active); in the experiment on HCC-2998 colon it was 24.1%; in the experiment on KM12 colon, 5.96% (active).
As to `COc1ccc2[nH]cc(-c3nc(-c4c[nH]c5ccncc45)cs3)c2c1`, the growth with SR leukemia was 0.735% (active); in the experiment on RPMI-8226 leukemia, -20% (active); with OVCAR-8 ovarian it was 38.6%; in the experiment on OVCAR-5 ovarian, 45.3%; in the experiment with OVCAR-4 ovarian it was 47.3%; with SK-OV-3 ovarian, 86.3%. Also, the growth was 64.7% with IGROV1 ovarian; -13.2% (active) in the experiment with OVCAR-3 ovarian; 93.2% with HS 578T breast; 59.9% with NCI/ADR-RES ovarian; 61.5% in the experiment on T-47D breast; 74% in the experiment on BT-549 breast. Also, the growth is -76.3% (active) in the experiment with MDA-MB-435 melanoma; -61.4% (active) in the experiment on SW-620 colon; 5.44% (active) in the experiment on MCF7 breast; -62% (active) with HCT-116 colon; -45.8% (active) with HCC-2998 colon; 21.1% in the experiment with KM12 colon.
As for `S=C1CCSC(=S)N1CCCN1C(=S)CCSC1=S`, the growth in the experiment with SR leukemia was 21%; with RPMI-8226 leukemia, 3.38% (active); in the experiment on OVCAR-8 ovarian it was 55.3%; with OVCAR-5 ovarian it was 82.8%; in the experiment on OVCAR-4 ovarian, 83.7%; with SK-OV-3 ovarian it was 112%. In addition, the growth with IGROV1 ovarian is 85.8%; in the experiment with OVCAR-3 ovarian it was 34.1%; in the experiment on HS 578T breast it was 83.2%; in the experiment with NCI/ADR-RES ovarian, 80.7%; in the experiment on T-47D breast, 35%; with BT-549 breast it was 89.4%. Further, the growth with MDA-MB-435 melanoma was 59.6%; in the experiment on SW-620 colon it was 53%; in the experiment on MCF7 breast, 20.8%; with HCT-116 colon, 43%; in the experiment on HCC-2998 colon, 96.2%; in the experiment with KM12 colon it was 82.7%.
With `O=C(Nn1c2c(sc1=NCc1ccccc1)C(=O)c1ccccc1C2=O)c1cc2ccc1CCc1ccc(cc1)CC2`, the growth was 48.3% in the experiment on SR leukemia; 59% in the experiment on RPMI-8226 leukemia; 46.3% in the experiment on OVCAR-8 ovarian; 118% with OVCAR-5 ovarian; 47.7% with OVCAR-4 ovarian; 72.9% in the experiment with SK-OV-3 ovarian. Besides, the growth with IGROV1 ovarian is 53%; in the experiment on OVCAR-3 ovarian, 51.1%; in the experiment on HS 578T breast, 72.2%; in the experiment with NCI/ADR-RES ovarian it was 64.3%; with T-47D breast it was 35.1%; in the experiment with BT-549 breast, 77.3%. For the same compound, the growth in the experiment on MDA-MB-435 melanoma is -85.5% (active); in the experiment on SW-620 colon, 77.5%; in the experiment with MCF7 breast, 40%; in the experiment on HCT-116 colon it was 55.9%; in the experiment with HCC-2998 colon, 101%; in the experiment on KM12 colon, 74.8%.
With `COCCn1cc(-c2nc(-c3cc4cccnc4n3CCOC)cs2)c2cc(OC)ccc21`, the growth is 36.3% with SR leukemia; 60.3% with RPMI-8226 leukemia; 61.1% in the experiment with OVCAR-8 ovarian; 23.6% in the experiment with OVCAR-5 ovarian; 20% in the experiment with OVCAR-4 ovarian; 73.4% in the experiment on SK-OV-3 ovarian. In addition, the growth with IGROV1 ovarian was 30.8%; with OVCAR-3 ovarian it was 4.62% (active); with HS 578T breast it was 58%; with NCI/ADR-RES ovarian, 58.3%; with T-47D breast, -10.5% (active); in the experiment with BT-549 breast it was 57%. The growth was 91.4% with MDA-MB-435 melanoma; 49% in the experiment on SW-620 colon; 5.4% (active) with MCF7 breast; 43% with HCT-116 colon; 28% in the experiment with HCC-2998 colon; 11.8% with KM12 colon.
As for `CS(=O)(=O)c1cccc(-c2c(-c3cccc(OS(N)(=O)=O)c3)nc3sccn23)c1`, the growth in the experiment with SR leukemia was 85.1%; in the experiment on RPMI-8226 leukemia, 113%; in the experiment with OVCAR-8 ovarian it was 95.2%; in the experiment with OVCAR-5 ovarian, 99.8%; with OVCAR-4 ovarian it was 101%; in the experiment with SK-OV-3 ovarian it was 121%. The growth in the experiment with IGROV1 ovarian was 97.9%; in the experiment with OVCAR-3 ovarian, 106%; with HS 578T breast, 103%; in the experiment on NCI/ADR-RES ovarian, 103%; with T-47D breast, 79.3%; with BT-549 breast, 100%. The growth in the experiment on MDA-MB-435 melanoma was 102%; with SW-620 colon, 99.7%; in the experiment on MCF7 breast, 92%; in the experiment on HCT-116 colon it was 97.9%; with HCC-2998 colon, 104%; in the experiment on KM12 colon, 103%.
